# Active and inactive are the calls of the source. How the source made its calls: active means hit-call score of the fitted dose curve at least 0.9, where 1 is the maximum; inactive means score below 0.9.
# Experiments:
# [1] = read-out: Transforming growth factor beta 1 (TGFb1), TGFB1 (gene 7040); assay: BSK_KF3CT_TGFb1: BioMAP Diversity Plus: KF3CT Assay for Transforming growth factor beta 1 (TGFb1) Biomarker Activity (AID 2283072); details: primary human keratinocytes with fibroblasts; actives raise or lower the signal
# How it was run: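 Primary human skin cells (keratinocytes, foreskin fibroblasts) were co-cultured, exposed to test chemical and sampled at 24 h. TGF-b1 levels were measured by ELISA and fitted bidirectionally relative to DMSO.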
# [2] = read-out: C-C motif chemokine 2 (Homo sapiens) (UniProt P13500); assay: BSK_KF3CT_MCP1: BioMAP Diversity Plus: KF3CT Assay for Monocyte Chemoattractant Protein 1 (MCP1/CCL2) Biomarker Activity (AID 2283073); details: primary human keratinocytes with fibroblasts; actives raise or lower the signal
# How it was run: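 Human keratinocyte–foreskin fibroblast co-culture; MCP-1 measured by ELISA 24 h after dosing. Bidirectional fit vs DMSO; cytotoxicity tracked by SRB total protein in parallel cultures.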
# [3] = read-out: Matrix Metallopeptidase 9 (MMP9), MMP9 (gene 4318); assay: BSK_KF3CT_MMP9: BioMAP Diversity Plus: KF3CT Assay for Matrix Metallopeptidase 9 (MMP9) Biomarker Activity (AID 2283074); details: primary human keratinocytes with fibroblasts; actives raise or lower the signal
# How it was run: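 Human keratinocyte/foreskin fibroblast co-culture; compound added; 24 h; MMP-9 by ELISA; bidirectional fit vs DMSO baseline.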
# [4] = read-out: urokinase plasminogen activator (uPA), PLAU (gene 5328); assay: BSK_KF3CT_uPA: BioMAP Diversity Plus: KF3CT Assay for urokinase plasminogen activator (uPA) Biomarker Activity (AID 2283075); details: primary human keratinocytes with fibroblasts; actives raise or lower the signal
# How it was run: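 ELISA readout of uPA, analyzed for signal gain or loss relative to DMSO, from a human primary keratinocyte–foreskin fibroblast co-culture measured 24 h after chemical treatment.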
# CD40, CD40 (gene 958) [5] = assay: BSK_LPS_CD40: BioMAP Diversity Plus: LPS Assay for CD40 Biomarker Activity (AID 2283076); details: primary human HUVEC with PBMC; actives raise or lower the signal
# How it was run: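 HUVEC plus PBMC co-culture stimulated with LPS; CD40 quantified by ELISA 24 h after compound dosing. Fitting was bidirectional relative to DMSO. SRB staining of parallel cultures flagged overt cytotoxicity.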
# [6] = read-out: E-selectin (Homo sapiens) (UniProt P16581); assay: BSK_LPS_Eselectin: BioMAP Diversity Plus: LPS Assay for Eselectin Biomarker Activity (AID 2283077); details: primary human HUVEC with PBMC; actives raise or lower the signal
# How it was run: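 Human umbilical vein endothelial cells co-cultured with PBMC under LPS stimulation; cell-surface E-selectin measured by ELISA 24 h after dosing. Change in either direction versus DMSO, with SRB total-protein staining in parallel cultures for cytotoxicity.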
# [7] = read-out: Interleukin-8 (IL8), CXCL8 (gene 3576); assay: BSK_LPS_IL8: BioMAP Diversity Plus: LPS Assay for Interleukin-8 (IL8) Biomarker Activity (AID 2283078); details: primary human HUVEC with PBMC; actives raise or lower the signal
# How it was run: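 Human umbilical vein endothelial cells co-cultured with PBMC, LPS-stimulated, exposed to compound for 24 h. IL-8 quantified by ELISA; fitted in both directions against DMSO, with SRB total-protein staining of parallel cultures for cytotoxicity.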
# [8] = BSK_LPS_SRB: Viability Assessment in the BioMAP Diversity Plus: LPS Assay (AID 2283079); details: primary human HUVEC with PBMC;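 further: total protein by sulforhodamine B absorbance as a cytotoxicity measure; measured one day after compound addition; fitted in both directions against DMSO so loss or gain of signal counts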
# How it was run: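 Co-culture of human umbilical vein endothelial cells and PBMC, read 24 h after dosing. Total protein by 0.1% SRB staining after 10% TCA fixation, absorbance at 560 nm; bidirectional fit against DMSO.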
# [9] = read-out: Interleukin-1 alpha (IL1a), IL1A (gene 3552); assay: BSK_LPS_IL1a: BioMAP Diversity Plus: LPS Assay for Interleukin-1 alpha (IL1a) Biomarker Activity (AID 2283080); details: primary human HUVEC with PBMC; actives raise or lower the signal
# How it was run: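 Human umbilical vein endothelial cells co-cultured with PBMC and stimulated with LPS; IL-1a measured by ELISA 24 h after dosing. Bidirectional fitting against DMSO; cytotoxicity checked by SRB staining in parallel cultures.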
# [10] = read-out: Monocyte Chemoattractant Protein-1 (MCP1), CCL2 (gene 6347); assay: BSK_LPS_MCP1: BioMAP Diversity Plus: LPS Assay for Monocyte Chemoattractant Protein-1 (MCP1) Biomarker Activity (AID 2283081); details: primary human HUVEC with PBMC; actives raise or lower the signal
# How it was run: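 Human umbilical vein endothelial cells co-cultured with PBMC, LPS-stimulated; secreted MCP-1 measured by ELISA 24 h after compound addition. Bidirectional curve fitting against DMSO baseline; SRB total-protein staining in parallel cultures for cytotoxicity.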
# [11] = BSK_LPS_PGE2: BioMAP Diversity Plus: LPS Assay for Prostaglandin E2 (PGE2) Biomarker Activity (AID 2283082); details: primary human HUVEC with PBMC; actives raise or lower the signal;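 on AC50: secreted prostaglandin E2 measured by ELISA in LPS-stimulated co-culture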
# How it was run: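 LPS-activated HUVEC/PBMC co-culture; cmpd dosed, 24 h; PGE2 by ELISA; bidirectional fit vs DMSO; SRB (0.1%, TCA-fixed, 560 nm) in parallel plates for overt cytotox.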
# [12] = read-out: Macrophage colony-stimulating factor (MCSF), CSF1 (gene 1435); assay: BSK_LPS_MCSF: BioMAP Diversity Plus: LPS Assay for Macrophage colony-stimulating factor (MCSF) Biomarker Activity (AID 2283083); details: primary human HUVEC with PBMC; actives raise or lower the signal
# How it was run: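 HUVEC–PBMC co-culture, M-CSF measured by ELISA 24 h after chemical dosing. Fitted in both directions relative to DMSO as negative control; overt cytotoxicity assessed by SRB total-protein staining in parallel cultures.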
# [13] = read-out: Tissue Factor, F3 (gene 2152); assay: BSK_LPS_TissueFactor: BioMAP Diversity Plus: LPS Assay for Tissue Factor Biomarker Activity (AID 2283084); details: primary human HUVEC with PBMC; actives raise or lower the signal
# How it was run: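 Human umbilical vein endothelial cells co-cultured with PBMC were dosed with compound. Cell-surface CD142 was measured by ELISA 24 h later. Activity was fitted bidirectionally against DMSO, with SRB total-protein staining in parallel cultures for cytotoxicity.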
# [14] = read-out: Tumor necrosis factor (Homo sapiens) (UniProt P01375); assay: BSK_LPS_TNFa: BioMAP Diversity Plus: LPS Assay for Tumour Necrosis Factor alpha (TNFa) Biomarker Activity (AID 2283085); details: primary human HUVEC with PBMC; actives raise or lower the signal
# How it was run: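 Read-out is ELISA of TNFa in primary human endothelial cell–PBMC co-cultures at 24 h after compound. Activity in either direction was fitted against DMSO.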
# [15] = read-out: Vascular cell adhesion molecule 1 (VCAM1), VCAM1 (gene 7412); assay: BSK_LPS_VCAM1: BioMAP Diversity Plus: LPS Assay for Vascular cell adhesion molecule 1 (VCAM1) Biomarker Activity (AID 2283086); details: primary human HUVEC with PBMC; actives raise or lower the signal
# How it was run: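 HUVEC + PBMC co-culture, LPS system; compound 24 h; VCAM-1 by ELISA; bidirectional fit vs DMSO control; parallel SRB (0.1%, TCA-fixed, 560 nm) for cytotoxicity.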
# CD38, CD38 (gene 952) = assay: BSK_SAg_CD38: BioMAP Diversity Plus: SAg Assay for CD38 Biomarker Activity (AID 2283087); details: primary human HUVEC with PBMC; actives raise or lower the signal
# How it was run: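 Human HUVEC plus PBMC co-culture stimulated with superantigen; CD38 measured by ELISA 24 h after chemical dosing. Fluorescence read-out, bidirectional fit against DMSO; cytotoxicity tracked in parallel by SRB and Alamar Blue.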
# CD40, CD40 (gene 958) [16] = assay: BSK_SAg_CD40: BioMAP Diversity Plus: SAg Assay for CD40 Biomarker Activity (AID 2283088); details: primary human HUVEC with PBMC; actives raise or lower the signal
# How it was run: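 HUVEC plus PBMC co-culture, superantigen-activated, with CD40 read by ELISA 24 h after dosing. Curves fitted in both directions against DMSO. Overt cytotoxicity checked by parallel SRB total-protein staining.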
# CD69, CD69 (gene 969) = assay: BSK_SAg_CD69: BioMAP Diversity Plus: SAg Assay for CD69 Biomarker Activity (AID 2283089); details: primary human HUVEC with PBMC; actives raise or lower the signal
# How it was run: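 HUVEC co-cultured with PBMC were dosed with chemical, and CD69 was measured by ELISA with fluorescence read-out 24 h later. Bidirectional curve fitting used DMSO as negative control and activity baseline.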
# [17] = read-out: Monocyte Chemoattractant Protein-1 (MCP1), CCL2 (gene 6347); assay: BSK_SAg_MCP1: BioMAP Diversity Plus: SAg Assay for Monocyte Chemoattractant Protein-1 (MCP1) Biomarker Activity (AID 2283090); details: primary human HUVEC with PBMC; actives raise or lower the signal
# How it was run: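 MCP-1 levels in the endothelial–PBMC SAg co-culture were quantified by ELISA at 24 h post-dosing; both increases and decreases versus DMSO scored. Cytotoxicity monitored by SRB total protein in parallel cultures.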
# [18] = read-out: E-selectin (Homo sapiens) (UniProt P16581); assay: BSK_SAg_Eselectin: BioMAP Diversity Plus: SAg Assay for Eselectin Biomarker Activity (AID 2283091); details: primary human HUVEC with PBMC; actives raise or lower the signal
# How it was run: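 Human umbilical vein endothelial cells co-cultured with peripheral blood mononuclear cells, SAg system. E-selectin is measured by ELISA 24 h after dosing and fitted bidirectionally against DMSO. Cytotoxicity is checked by SRB staining of parallel cultures.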
# Sequence of Tumor necrosis factor (Homo sapiens) (P01375 whole entry, looked up): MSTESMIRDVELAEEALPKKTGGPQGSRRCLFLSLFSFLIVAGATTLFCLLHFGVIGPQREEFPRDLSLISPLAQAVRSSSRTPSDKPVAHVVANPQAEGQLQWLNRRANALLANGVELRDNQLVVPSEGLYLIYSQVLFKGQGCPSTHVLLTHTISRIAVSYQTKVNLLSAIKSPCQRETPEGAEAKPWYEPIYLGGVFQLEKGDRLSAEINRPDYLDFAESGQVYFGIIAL
# Sequence of E-selectin (Homo sapiens) (P16581 whole entry, looked up): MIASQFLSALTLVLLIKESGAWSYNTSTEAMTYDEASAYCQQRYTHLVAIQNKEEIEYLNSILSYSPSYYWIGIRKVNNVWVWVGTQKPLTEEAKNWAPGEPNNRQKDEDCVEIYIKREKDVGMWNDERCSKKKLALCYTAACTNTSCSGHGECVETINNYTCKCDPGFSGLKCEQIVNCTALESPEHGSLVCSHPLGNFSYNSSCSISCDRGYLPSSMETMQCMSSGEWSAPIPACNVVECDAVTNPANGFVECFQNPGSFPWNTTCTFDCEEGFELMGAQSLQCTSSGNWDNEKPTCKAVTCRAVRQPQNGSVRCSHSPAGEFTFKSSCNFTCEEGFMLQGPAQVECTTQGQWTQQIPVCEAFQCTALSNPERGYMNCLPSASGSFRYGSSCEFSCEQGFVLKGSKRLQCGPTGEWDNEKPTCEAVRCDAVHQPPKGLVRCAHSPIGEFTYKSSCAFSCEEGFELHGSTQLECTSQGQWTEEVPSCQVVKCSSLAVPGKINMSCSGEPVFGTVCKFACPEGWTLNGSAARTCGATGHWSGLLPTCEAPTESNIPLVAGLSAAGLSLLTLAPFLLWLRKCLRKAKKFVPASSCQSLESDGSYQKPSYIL
smiles,measurement,setting,value
CC(C)c1cccc(C(C)C)c1NC(=O)NS(=O)(=O)c1cc(C(C)(C)O)co1,outcome,[1],inactive
same,outcome,[2],inactive
same,outcome,[3],inactive
same,outcome,[4],inactive
same,outcome,"CD40, CD40 (gene 958) [5]",inactive
same,AC50,[6],148 nM (active)
same,AC50,[7],152 nM (active)
same,outcome,[8],inactive
same,outcome,[9],inactive
same,outcome,[10],inactive
same,AC50,[11],1040 nM (active)
same,outcome,[12],inactive
same,outcome,[13],inactive
same,outcome,[14],inactive
same,outcome,[15],inactive
same,outcome,"CD38, CD38 (gene 952)",inactive
same,outcome,"CD40, CD40 (gene 958) [16]",inactive
same,outcome,"CD69, CD69 (gene 969)",inactive
same,outcome,[17],inactive
same,outcome,[18],inactive
CCc1nc(N)nc(N)c1-c1ccc(Cl)cc1,outcome,[1],inactive
same,outcome,[2],inactive
same,outcome,[3],inactive
same,outcome,[4],inactive
same,outcome,"CD40, CD40 (gene 958) [5]",inactive
same,outcome,[6],inactive
same,outcome,[7],inactive
same,outcome,[8],inactive
same,outcome,[9],inactive
same,outcome,[10],inactive
same,outcome,[11],inactive
same,outcome,[12],inactive
same,outcome,[13],inactive
same,outcome,[14],inactive
same,outcome,[15],inactive
same,outcome,"CD38, CD38 (gene 952)",inactive
same,outcome,"CD40, CD40 (gene 958) [16]",inactive
same,outcome,"CD69, CD69 (gene 969)",inactive
same,outcome,[17],inactive
same,outcome,[18],inactive
C#CC(O)C(CC)CCCC (stereo not given),outcome,[1],inactive
same,outcome,[2],inactive
same,outcome,[3],inactive
same,outcome,[4],inactive
same,outcome,"CD40, CD40 (gene 958) [5]",inactive
same,outcome,[6],inactive
same,outcome,[7],inactive
same,outcome,[8],inactive
same,outcome,[9],inactive
same,outcome,[10],inactive
same,outcome,[11],inactive
same,outcome,[12],inactive
same,outcome,[13],inactive
same,outcome,[14],inactive
same,outcome,[15],inactive
same,outcome,"CD38, CD38 (gene 952)",inactive
same,outcome,"CD40, CD40 (gene 958) [16]",inactive
same,outcome,"CD69, CD69 (gene 969)",inactive
same,outcome,[17],inactive
same,outcome,[18],inactive
